# Source: PubChem
# IL1B secr inh: qHTS for Inhibitors of Inflammasome Signaling: IL-1-beta AlphaLISA Primary Screen; THP-1 LPS/ATP IL-1B secretion, AlphaLISA, 16 h; active compounds read low; activity change, % at 57.5 µM; hit rate 4.7% among 360,000; AID 743279, 2014; in the data active = activity change below about -50%; inconclusive = mostly about -30% to -49%; also: % is scaled to controls: 0 for no effect and ±100 for the full control effect
#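 Secreted IL-1B measured by AlphaLISA bead assay after 16 h compound exposure of THP-1 cells; compounds (final up to 57.5 uM) added 1 h before LPS (250 ng/mL) and ATP (1.25 mM) stimulation; lower signal means less secretion.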
# DT40 TDP1 CPT: qHTS for Inhibitors of human tyrosyl-DNA phosphodiesterase 1 (TDP1): qHTS in cells in presence of CPT; Potency, µM (top dose mostly 46.2 µM), for inactives: at the highest dose activity change, negative = growth inhibition, usual class: inhibitors; chicken DT40 Tdp1-/-;hTDP1 cells + 20 nM CPT, ATP luminescence, 48 h; hit rate 12% among 420,000; AID 686979, 2013; also: potency is read from the fitted curve at half-maximal effect; % is scaled to controls: 0 for no effect and ±100 for the full control effect; nearly all actives have a fitted effect of over 55% in size
#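 Chicken DT40 Tdp1-/- cells complemented with human TDP1, 400 cells/well, exposed to compounds plus 20 nM camptothecin for at least 48 h at 37 C; viability read as ATP content by CellTiter-Glo luminescence.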
# TDP1 inh: qHTS Assay for Inhibitors of Tyrosyl-DNA Phosphodiesterase (TDP1) | Tyrosyl-DNA phosphodiesterase 1 (Homo sapiens), Q9NUW8 | recombinant TDP1, AlphaScreen DNA substrate cleavage | Potency, µM (titrated, usually from 130 µM), for inactives: top-dose activity change, negative = inhibition, most hits filed as inhibitors | hit rate 0.28% among 350,000; also: potency is read from the fitted curve at half-maximal effect; % is scaled to controls: 0 for no effect and ±100 for the full control effect; nearly all actives have a fitted effect of over 40% in size
# Target sequence (Q9NUW8 whole entry, looked up): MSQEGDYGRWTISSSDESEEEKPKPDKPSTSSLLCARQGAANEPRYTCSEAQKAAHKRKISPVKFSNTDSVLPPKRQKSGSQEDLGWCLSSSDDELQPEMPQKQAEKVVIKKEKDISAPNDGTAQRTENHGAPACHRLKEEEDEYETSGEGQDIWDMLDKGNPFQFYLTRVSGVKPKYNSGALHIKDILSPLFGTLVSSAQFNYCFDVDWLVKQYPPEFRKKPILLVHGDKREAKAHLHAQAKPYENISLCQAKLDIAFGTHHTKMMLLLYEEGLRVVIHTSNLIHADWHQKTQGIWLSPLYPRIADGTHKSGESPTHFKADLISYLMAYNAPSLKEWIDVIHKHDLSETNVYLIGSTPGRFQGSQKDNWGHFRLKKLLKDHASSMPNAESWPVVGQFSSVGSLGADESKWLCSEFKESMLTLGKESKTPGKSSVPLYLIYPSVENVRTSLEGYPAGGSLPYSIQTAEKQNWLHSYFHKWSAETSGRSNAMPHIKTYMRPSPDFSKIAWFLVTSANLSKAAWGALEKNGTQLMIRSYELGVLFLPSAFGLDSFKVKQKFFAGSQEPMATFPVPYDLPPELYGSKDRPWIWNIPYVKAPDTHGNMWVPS
#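 E. coli-derived human Tdp1, 1 nM final. Cpd preinc 15 min RT; substrate 15 nM final, 5 min RT; AS bead mix 10 ug/ml final, 10 min RT. Signal loss = tyrosine-FITC cleavage. No-enzyme wells = max signal.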
# HepG2 tox: qHTS for Inhibitors of TGF-b: Cytotox Counterscreen. HepG2 CAGA-GFP viability, ATP luminescence, 18 h. Potency, µM (highest dose often 46.1 µM), for inactives: at the highest dose activity change, negative = cytotoxicity, hits mostly cytotoxic. hit rate 0.76% among 410,000; also: potency is read from the fitted curve at half-maximal effect
#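 CellTiter-Glo luminescence gave cytotoxicity after 18 hours at 37 degrees C. The cells were HepG2 CAGA-GFP in 1% FBS DMEM, stimulated with 500 pg/mL TGF-beta after compound addition. %Activity was normalised to no-cell wells (complete cell-killing) and DMSO (no toxicity), and curves were fitted and classified.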
# DT40 TDP1 no CPT: qHTS for Inhibitors of human tyrosyl-DNA phosphodiesterase 1 (TDP1): qHTS in cells in absence of CPT. DT40 Tdp1-/- hTDP1 cells, no CPT, ATP luminescence, 48 h. Potency, µM (titrated, usually from 46.2 µM), without a hit: at the highest dose activity change, negative = growth inhibition, hits mostly inhibitors. hit rate 15% among 420,000. AID 686978, 2013; also: potency is read from the fitted curve at half-maximal effect; % is scaled to controls: 0 for no effect and ±100 for the full control effect; nearly all actives have a fitted effect of over 55% in size
#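 Luminescent ATP content (CellTiter-Glo) served as the growth readout. Knockout chicken DT40 cells expressing human TDP1 were exposed to compounds without camptothecin for a minimum 48 hr at 37 °C.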
# TGFb inhibitor: qHTS for Inhibitors of TGF-b; hit rate 1.2% among 410,000; Potency, µM (highest dose often 46.1 µM), without a hit: at the top dose activity, negative = inhibition, most hits filed as inhibitors; HepG2 CAGA-GFP TGF-b/SMAD3 reporter, GFP fluorescence, 18 h; TGF-beta stimulated, 500 pg/mL final; also: potency is read from the fitted curve at half-maximal effect; % is scaled to controls: 0 for no effect and ±100 for the full control effect; nearly all actives have a fitted effect of over 65% in size
#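 GFP signal (ex488/em500-530) from TGF-beta-stimulated HEPG2 CAGA-GFP cells, 500 pg/mL final, 18 h at 37 degrees C in DMEM plus 1% FBS, normalized to unstimulated and DMSO-stimulated controls.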
# * hit, by the source's call; i = inactive; ? = inconclusive; . = not tested or not shown; [ ] = another dose, or the depositor's remark. This is a sample that favours compounds with a hit; in the whole collection about 19% have one here. Unless noted, calls follow the shape of the dose curve; as a rule, active = well fitted curve in the direction sought with a large enough effect; inconclusive = small, poorly fitted or top-dose-only effect, or another doubt; inactive = no such curve, though single readings can be large; an effect the other way counts as inactive or inconclusive.
SMILES,IL1B secr inh,DT40 TDP1 CPT,TDP1 inh,HepG2 tox,DT40 TDP1 no CPT,TGFb inhibitor
CCCCC(=O)NNC(=S)NC(=O)c1cccc([N+](=O)[O-])c1,50,23µM*,-4%,-6%,?,-9%
Cc1ccc(C(=O)COC(=O)c2cccc(NC(=O)c3ccc(Cl)cc3Cl)c2)cc1,.,?,.,-19%,?,?
COCCn1c(C)cc(C(=O)CSc2cc(C)c3ccccc3n2)c1C,-69*,?,4%,-29%,?,-2%
CC(=O)N1c2ccc(S(=O)(=O)N3CCC(C(=O)Nc4ccccn4)CC3)cc2CC1C (centres undefined),12,-21%,5%,-9%,-13%,-1%
COc1ccc(CNn2c(-c3cccs3)nc3ccccc3c2=O)cc1OC,-79*,7.3µM*,2%,-28%,10µM*,1%
COCCCNc1ncnc2c1c(-c1ccccc1)cn2-c1ccc(C)c(Cl)c1,.,18µM*,5%,0%,?,4%
COc1cc(/C=N\NC(=O)c2ccc(-c3ccccc3)cc2)cc(Br)c1O,i,?,-3%,-15%,?,20%
CCCCc1c(-c2ccc(F)cc2)ncn1CCc1ccccc1OC,?,?,.,.,21µM*,.
CCCCCC/C=C/c1ccc(C2C3C=CCC(C)C3C(=O)N2Cc2ccccc2)c(F)c1 (centres undefined),.,.,0%,-3%,.,0%
O=[N+]([O-])c1cc(-c2nc3nc4ccccc4nc3n2CCc2ccccc2)cc([N+](=O)[O-])c1,-11,19%,1%,-1%,?,1%
CCOc1cc(C(=O)Nc2ccc(-c3nc4cc(Cl)ccc4o3)cc2)cc(OCC)c1OCC,.,?,-1%[12.3 µM],2%,?,5%
CCCCCCCCNC(C)C(O)c1ccc(SC(C)C)cc1 (centres undefined),-86*,18µM*,2%,-102%,16µM*,?
CC[N+](C)(C)CCN(Cc1ccc(Cl)cc1)c1ccccn1,-7,18µM*,3%,-13%,9.2µM*,5%
COc1ccc(C2CC(=O)Nc3cc(OC)c(OC)cc32)cc1 (centres undefined),?,-21%,.,3%,-28%,-3%
COc1ccccc1NC(=O)CN1C(=O)C(c2ccc(F)cc2)=NC1(C)C,.,-24%,-3%,-14%,-27%,.
COc1ccc(CC(N)c2csc(NC(=O)NCCc3ccccc3)n2)cc1 (centres undefined),?,?,.,-75%,?,?
Cc1nc2c(c(C)c1CCC(=O)NCc1ccccc1)c(=O)n(C)c(=O)n2C,.,1%,6%,0%,?,?
O=S(=O)(Nc1cccnc1)c1cccnc1,2,-1%,.,1%,0%,-8%
COc1cc(Cl)c(C)cc1NC(=O)c1nn(-c2ccc(C)cc2)c(=O)n(C)c1=O,.,-18%,2%,9%,-5%,59%
CCOC(=O)c1cc2sccc2n1CC(=O)N1CCCc2ccccc21,-50*,?,2%,-25%,?,-13%
CN(C)c1ccc(/C=N\NC(=O)c2ccc(Cn3cc(Cl)cn3)cc2)cc1,6,?,3%,-4%,16µM*,-21%
COc1ccc(N2C(=O)NC(NS(=O)(=O)c3ccccc3)(C(F)(F)F)C2=O)cc1 (centres undefined),-19,-6%,7%,0%,-6%,15%
Cc1ccccc1OC(C)C(=O)N1CCC(Cc2ccccc2)CC1 (centres undefined),-55*,?,1%,-5%,?,0%
